KAT2A inh = inhibitors of human GCN5L2 histone acetyltransferase | Q92830 | GCN5L2 HAT assay, ThioGlo1 CoA-SH fluorescence | Potency, µM (doses to about 58.9 µM), for the others: at the highest dose activity change, negative = inhibition, hits mostly inhibitors | 390,000 tested, 0.21% active; further: potency means the concentration at half of the fitted maximal effect; on the % scale 0 is the no-effect control and ±100 the full control effect
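Fluorescence readout, Ex340nm/Em540nm: ThioGlo1 (50uM final) reacts with free CoA thiol released as 20nM GCN5L2 acetylates H3(1-25) peptide (75uM) using acetyl-CoA (70uM). Compound and enzyme sat 15 min beforehand; 20 min room-temperature reaction.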
HP1b binding inh = blocks HP1-beta chromodomain binding to methylated histone tails; P83916; AlphaScreen HP1-beta / biotin-H3K9me3 peptide binding; Potency, µM (highest dose often 114 µM), inactives show at the top dose activity change, negative = inhibition, usual class: inhibitors; 390,000 tested, 0.56% active; AID 540317; further: potency means the concentration at half of the fitted maximal effect; nearly all actives have a fitted effect of over 70% in size
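AlphaScreen: HP1-beta (50 nM) preformed 30 min with biotin-H3(1-18)K9me3 peptide (50 nM) in PBS pH 7.4, 0.01% Tween-20. Compound added for 30 min at RT, then streptavidin donor/nickel chelate acceptor beads (10 ug/mL) for 30 min.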
PI5P4Ka inh = inhibitors of human PI5P4K alpha. P48426. PI5P4Kalpha enzyme, ADP-Glo luminescence, 60 min; active compounds read low. max response, %. 330,000 tested, 1.2% active; active means max response of -50% or lower; inconclusive means between -30% and -50%; inactive means -30% or higher; further: value at the top dose of about 77 µM; on the % scale 0 is the no-effect control and ±100 the full control effect
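Luminescence from ADP-Glo served as readout of PI5P4Kalpha activity in a qHTS format. Reaction: enzyme, substrate, compound, ATP at 5 microM final, 60 min at RT.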
BAZ2B block = BAZ2B (human) inhibition. Potency, µM (series often up to 114 µM), without a hit: at the highest dose activity change, negative = inhibition, most hits filed as inhibitors. AlphaScreen BAZ2B-H3K14Ac peptide displacement. Q9UIF8. 360,000 tested, 4.4% active; further: potency means the concentration at half of the fitted maximal effect; on the % scale 0 is the no-effect control and ±100 the full control effect; nearly all actives have a fitted effect of over 60% in size
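BAZ2B (50 nM) with biotin-H3(5-23)K14Ac peptide (50 nM) in PBS pH 7.4, 0.01% Tween-20, preformed 30 min, then compound 30 min at room temperature; top concentration 110uM. AlphaScreen streptavidin donor/nickel chelate acceptor beads (10 ug/mL final), 20 min dark, signal read.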
JMJD2A Tudor = JMJD2A Tudor domain (human) inhibition; O75164; AlphaScreen JMJD2A-Tudor / H3K4me3 peptide binding; Potency, µM (doses to about 114 µM), for inactives: at the top dose activity change, negative = inhibition, most hits filed as inhibitors; 390,000 tested, 4.4% active; further: potency means the concentration at half of the fitted maximal effect; on the % scale 0 is the no-effect control and ±100 the full control effect; nearly all actives have a fitted effect of over 50% in size
PLK1 PBD block = blocks phosphopeptide binding to human PLK1 polo-box domain; Plk1 PBD binding of FITC phosphopeptide, fluorescence polarization; Potency, µM, for the others: max response, negative = inhibition, usual class: inhibitors; 360,000 tested, 2.8% active; AID 720504; further: potency means the concentration at half of the fitted maximal effect; series mostly up to about 57 µM; on the % scale 0 is the no-effect control and ±100 the full control effect; nearly all actives have a fitted effect of over 65% in size
Target sequence (P53350 whole entry, looked up, the tested form may be a part): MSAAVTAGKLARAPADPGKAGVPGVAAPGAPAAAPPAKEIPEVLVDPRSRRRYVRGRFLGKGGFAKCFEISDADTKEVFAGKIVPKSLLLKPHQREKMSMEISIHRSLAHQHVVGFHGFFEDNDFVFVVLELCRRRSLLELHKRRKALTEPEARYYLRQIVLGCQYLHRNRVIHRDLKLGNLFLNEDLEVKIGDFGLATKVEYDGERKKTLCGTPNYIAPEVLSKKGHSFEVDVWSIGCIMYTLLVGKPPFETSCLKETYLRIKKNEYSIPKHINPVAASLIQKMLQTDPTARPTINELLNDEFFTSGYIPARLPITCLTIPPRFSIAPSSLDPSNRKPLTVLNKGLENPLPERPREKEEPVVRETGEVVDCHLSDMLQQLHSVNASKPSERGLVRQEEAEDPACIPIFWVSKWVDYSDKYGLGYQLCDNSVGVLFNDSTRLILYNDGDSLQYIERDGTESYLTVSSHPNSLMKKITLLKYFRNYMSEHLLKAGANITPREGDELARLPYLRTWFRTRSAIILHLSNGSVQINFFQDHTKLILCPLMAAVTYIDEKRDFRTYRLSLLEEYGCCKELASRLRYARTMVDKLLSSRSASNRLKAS
* hit, by the source's call; ? = inconclusive; . = not tested or not shown; [ ] = dose if it differs, or a comment. Sampled rows, rich in hits. Any-hit rate of the full collection: about 7%. Unless noted, the call rests on the fitted dose curve; in most records, active means well fitted curve in the direction sought with a large enough effect; inconclusive means small, poorly fitted or top-dose-only effect, or another doubt; inactive means no such curve, though single readings can be large; an effect the other way counts as inactive or inconclusive.

SMILES | KAT2A inh | HP1b binding inh | PI5P4Ka inh | BAZ2B block | JMJD2A Tudor | PLK1 PBD block
C[C@H](N)c1nnc(SCC(N)=O)o1 | -8% | -17% | -4 | 56µM* | -19% | -14%
COc1ccc(-c2nn(-c3ccccc3)cc2C(=O)N2CCN(C(=O)c3ccco3)CC2)cc1 | -3% | 16%[57 µM] | 0 | . | -19% | -4%
Cc1ccc(CN(CC(=O)NC2CCCC2)C(=O)CSc2nnc(COc3ccccc3)o2)cc1 | -18% | ? | -8 | 47% | -27% | 30µM*
Cc1ccc2[nH]c(=O)c3cc(C(=O)N(C)c4ccccc4C)sc3c2c1 | 3% | 30% | 1 | -7% | 7% | 0%
Cc1ccc(NC(=S)c2ccc3ccccc3n2)c(C)c1 | -20% | 11µM* | 0 | 13µM* | ? | 13µM*
COc1ccc(CNc2ncc(-c3ccccc3)n2C)c(OC)c1OC | ? | ? | 2 | 50µM* | 20µM* | 5%
COc1ccccc1C(=O)NCCC(=O)Nc1nc2ccccc2[nH]1 | 1% | 5% | -10 | -7% | ? | 0%
Cc1ccc(C(=O)NCCCNc2ccccc2[N+](=O)[O-])cc1 | -3% | 1% | 0 | ? | 89µM* | 3%
O=C(CSc1nc2ccccc2c(=O)n1Cc1ccco1)NCc1ccco1 | -21% | -12% | . | ? | 56µM* | -19%
COCC(=O)Nc1nnc(C2CCCCC2)s1 | 0% | 30% | -8 | 3% | -22% | -23%
N#CC1=C(S)N(c2ccccc2)C(c2ccc(-c3ccccc3Cl)o2)NC1=O (centres undefined) | -15% | ? | -1 | ? | ? | 19µM*
CCOc1ccccc1NC(=O)COC(=O)C1CCC(=O)N1 (centres undefined) | -11% | 40% | 4 | . | -6% | -5%
CCN(CC)C(=O)C1CCCN(C/C=C/c2ccccc2)C1 (centres undefined) | -5% | ? | . | 56µM* | 4.5µM* | 1%
CCOc1ccc(-c2cc3nc(C4CCN(C(=O)OC(C)(C)C)CC4)c(C(=O)Nc4cccc(Cl)c4C)cn3n2)cc1 | -11% | 59% | . | -2% | -5% | .
O=C(O)/C=C/c1cn(Cc2ccccc2Cl)nc1-c1ccccc1 | -13% | -6% | -16 | 19% | -14%[11.4 µM] | 27µM*
COc1cccc(OC)c1OC(=O)c1ccccc1 | . | 21% | -4 | . | -8% | -7%
Fc1ccccc1OCCCCN1CCCCC1 | -4% | -12% | 0 | ? | 79µM* | -6%
CCOc1ccc(NC(=O)NCc2ccc3c(c2)CCN3C(C)=O)cc1 | 2% | 9%[57 µM] | . | 2% | -8% | .
Cc1ccccc1CNCc1c(C(=O)O)c(C)n(Cc2ccc(F)cc2Cl)c1C | -3% | 19% | . | -19% | -21% | .
CCC1=NN(C(=O)c2cccc(Br)c2)C(O)(c2ccc(Br)cc2)C1 (centres undefined) | -9% | 2% | 5 | 40µM* | ? | -7%
CCOc1nc2cccc(C(=O)OC(C)OC(=O)OC3CCCCC3)c2n1Cc1ccc(-c2ccccc2-c2nn[nH]n2)cc1 (centres undefined) | 20µM* | . | . | . | . | .
COC(=O)C(=O)C1CCc2c(Cl)cc(OC)c(OC)c2C1=O (centres undefined) | . | 16% | 6 | . | ? | -11%
CC(C)C(=O)N[C@@H]1c2ccccc2CC[C@H]1OCc1ccccc1 | -16% | 67% | -8 | . | -7% | -7%
COc1cccc(NC(=O)c2oc3ccc(S(=O)(=O)N4CCOCC4)cc3c2C)c1 | -16% | 15% | -7 | 5% | -14% | -3%
c1ccc(N2CCN(c3nc(NCc4ccco4)c4ccccc4n3)CC2)cc1 | -13% | -38% | -23 | 45µM* | 50µM* | -2%
SMILES | KAT2A inh | HP1b binding inh | PI5P4Ka inh | BAZ2B block | JMJD2A Tudor | PLK1 PBD block
CCc1n[nH]c(=S)n1/N=C/c1ccc2c(c1)OCO2 | -4% | 9% | . | -4% | 4.5µM* | -8%
CSc1ccc(CN2CCC(C)(Oc3ccc(-n4ccnc4)cc3)C2)cc1 (centres undefined) | . | . | -6 | . | . | -10%
CCOc1cc(N2CCOCC2)c(OCC)cc1NC(=O)Cn1cnnn1 | -2% | 22% | 5 | . | -21% | -1%
CN(c1ccc(F)cc1)S(=O)(=O)c1ccc(Cl)c(C(=O)NCC(c2ccco2)N2CCCCC2)c1 (centres undefined) | -2% | -34% | -1 | 56µM* | ? | 3%
COc1cccc(OC)c1OCCCN1CCOCC1 | -6% | ? | -1 | 50µM* | 2.5µM* | 2%
N#Cc1c(N)nc2c(c1-c1cccnc1)CCCCC2 | 1% | 34% | . | 9% | 2% | -1%
CCOC(=O)C1(Cc2cccc(Cl)c2)CCCN(C(=O)c2occc2C)C1 (centres undefined) | -13% | 13% | 3 | -12% | ? | 27µM*
O=C(O)CSc1sc(=S)sc1SCC(=O)O | -5% | 0% | . | -29% | ? | 27µM*
CC(C)(C)OC(=O)N1CCC(c2c(C(=O)NCCN3CCOCC3)cnn2-c2ccc(F)cc2)CC1 | 16% | 30% | . | 8%[57.1 µM] | -9% | .
CCCCCC1NC(=O)NC1CCCCCC(=O)O (centres undefined) | -1% | 41% | -4 | 1% | -10% | 0%
C/C=C/c1ccc(OCC(=O)OCC)c(OC)c1 | -7% | 21% | -3 | 8% | -9% | -16%
COc1cc(NS(=O)(=O)c2ccc(NC(=S)NC(=O)c3sc4ccccc4c3Cl)cc2)nc(OC)n1 | 0% | ? | -27 | 50µM* | -33% | ?
O=C(CS(=O)c1ccc(C(F)(F)F)cc1[N+](=O)[O-])Oc1ccccc1 (centres undefined) | -16% | -37% | 7 | ? | -17%[11.4 µM] | 27µM*
CC1(C)Cc2c(c(-c3ccco3)nc3sc4c(NCCN5CCOCC5)ncnc4c23)CO1 | -16% | -4% | 6 | -2% | -26% | -8%
c1cc(Nc2ncnc3sc4c(c23)CCC4)ccn1 | -18% | 13% | 0 | -1% | -16% | -4%
COc1ccc(OCCN2CCOCC2)cc1 | -2% | ? | -2 | ? | 50µM* | 5%
CCc1ccc(N2C(=O)CS(=O)(=O)C23C(=O)N(Cc2ccccc2F)c2ccccc23)cc1 (centres undefined) | -12% | 25% | . | 2%[57.1 µM] | -13% | .
CCN(Cc1ccccc1)C(=O)Cn1c(=O)n(-c2ccc(Cl)c(Cl)c2)c(=O)c2c(C)c(C(=O)N(C)C)sc21 | -3% | -11% | . | ? | -28% | .
CCOC(=O)c1cnc2c(ccc3ccccc32)c1Nc1ccccc1O | -7% | 31% | . | -12% | -8% | .
N#Cc1nc(Nc2cc(F)cc(F)c2)c2ncn(C3CCCC3)c2n1 | . | . | . | . | -3% | .

Screening data deposited in PubChem by National Center for Advancing Translational Sciences (NCATS).
